# This excerpt belongs to a sample that is enriched for hits.
# TDP1 cell CPT = DT40-hTDP1 cell growth loss with CPT; chicken DT40 Tdp1-/-;hTDP1 cells + 20 nM CPT, ATP luminescence, 48 h; Potency, µM (series often up to 46.2 µM), for the others: at the highest dose activity change, negative = growth inhibition, usual class: inhibitors; 12% of 420,000 active; AID 686979; further: potency means the concentration at half of the fitted maximal effect; nearly all actives have a fitted effect of over 55% in size
#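 Cell growth measured by CellTiter-Glo luminescence after a minimum 48 h, 37 C compound exposure with 20 nM CPT in Tdp1-knockout DT40 cells stably expressing hTDP1, seeded 400/well; qHTS titration format.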
# IL1B secr inh = blocks inflammasome-driven IL-1 beta release. AID 743279. THP-1 LPS/ATP IL-1B secretion, AlphaLISA, 16 h; stronger effect = lower value. activity change, % at 57.5 µM. 4.7% of 360,000 active; in the data active means activity change below about -50%; inconclusive means mostly about -30% to -49%
#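 THP-1 cells pretreated 1 hr with compounds (up to 57.5 uM final), then stimulated with LPS (250 ng/mL final) plus ATP (1.25 mM final); secreted IL-1B measured by AlphaLISA after 16 hr, decreased signal indicating inhibition.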
# HT1080 IDH1KD tx = toxicity to HT-1080 IDH1 knockdown cells (counter line); HT-1080 IDH1 knockdown viability, ATP luminescence, 48 h; Potency, µM (series often up to 46.1 µM), without a hit: at the highest dose activity, negative = toxicity, most hits filed as cytotoxic; 2% of 360,000 active;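 further: potency means the concentration at half of the fitted maximal effect; 0% = DMSO wells and -100% = cell-free medium wells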
#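 After a 2 h attachment period, IDH1KD HT-1080 cells took pin-transferred compound for 48 h at 37 °C; ATP-based luminescence after 10 min room-temperature reagent incubation reported viability.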
# DT40 TDP1 no CPT = qHTS for Inhibitors of human tyrosyl-DNA phosphodiesterase 1 (TDP1): qHTS in cells in absence of CPT; DT40 Tdp1-/- hTDP1 cells, no CPT, ATP luminescence, 48 h; Potency, µM (highest dose often 46.2 µM), for the others: at the top dose activity change, negative = growth inhibition, usual class: inhibitors; 15% of 420,000 active; AID 686978, 2013; further: potency means the concentration at half of the fitted maximal effect; nearly all actives have a fitted effect of over 55% in size
#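 Chicken DT40 Tdp1-/- cells stably complemented with human TDP1 were seeded at 400 cells/well with DMSO in place of 20 nM camptothecin. After compound pinning, cells grew at least 48 hr at 37 °C; viability read by CellTiter-Glo luminescence.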
# HT1080NT lethal = kills 2HG-producing HT-1080-NT fibrosarcoma cells; AID 686970; Potency, µM (series often up to 46.1 µM), for the others: at the top dose activity, negative = less viability, most hits filed as cytotoxic; HT-1080-NT fibrosarcoma viability, CellTiter-Glo ATP luminescence, 48 h; 1.6% of 360,000 active;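 further: NT is the 2HG producing partner of a matched IDH1 knockdown line; potency means the concentration at half of the fitted maximal effect; 0% = DMSO-treated cells and -100% = media-only wells without cells; nearly all actives have a fitted effect of over 55% in size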
#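 A 48-hour cytotoxicity screen used HT-1080-NT cells plated 2 hours before compound delivery. ATP-based CellTiter-Glo luminescence measured viability, normalized to DMSO and no-cell controls.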
# ALOX12 inh = inhibitors of human 12S-lipoxygenase ALOX12. purified 12hLO, xylenol orange hydroperoxide absorbance. 1.1% of 580,000 active. Potency, µM (doses to about 108 µM), for the others: at the highest dose activity change, negative = inhibition, actives largely listed as inhibitors. P18054; further: potency means the concentration at half of the fitted maximal effect
# Target sequence (P18054 whole entry, looked up): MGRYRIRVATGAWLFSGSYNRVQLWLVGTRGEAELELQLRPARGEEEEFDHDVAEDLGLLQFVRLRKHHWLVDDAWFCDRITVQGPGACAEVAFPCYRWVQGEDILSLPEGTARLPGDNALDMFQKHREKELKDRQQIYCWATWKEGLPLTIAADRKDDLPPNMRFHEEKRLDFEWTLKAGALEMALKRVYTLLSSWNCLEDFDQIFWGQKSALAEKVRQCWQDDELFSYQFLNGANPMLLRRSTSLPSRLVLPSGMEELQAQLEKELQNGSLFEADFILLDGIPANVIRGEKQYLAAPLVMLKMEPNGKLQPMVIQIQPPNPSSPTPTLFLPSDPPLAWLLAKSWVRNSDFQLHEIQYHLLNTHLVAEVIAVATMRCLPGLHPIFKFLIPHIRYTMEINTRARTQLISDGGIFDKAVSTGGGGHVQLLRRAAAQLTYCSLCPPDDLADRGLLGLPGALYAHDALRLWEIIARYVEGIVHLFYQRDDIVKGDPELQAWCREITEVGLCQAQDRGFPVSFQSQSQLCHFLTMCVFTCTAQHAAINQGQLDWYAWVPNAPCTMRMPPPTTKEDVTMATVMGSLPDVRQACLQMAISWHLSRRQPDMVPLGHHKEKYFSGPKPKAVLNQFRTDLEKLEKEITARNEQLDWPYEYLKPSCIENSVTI
#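 Hydroperoxide product was detected by ferrous iron/xylenol orange as the 573 to 405 nm absorbance ratio. Arachidonic acid at 40 uM (final) was turned over for 30 min at room temperature by 150 nM human 12hLO, pH 7.0 Hepes buffer, after 15 min compound preincubation.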
# An asterisk follows results filed as active; ? = inconclusive; · = not tested or not shown; [ ] = remark or other dose. Unless noted, the call rests on the fitted dose curve; in most records, active means well fitted curve in the direction sought with a large enough effect; inconclusive means small, poorly fitted or top-dose-only effect, or another doubt; inactive means no such curve, though single readings can be large; an effect the other way counts as inactive or inconclusive. Unless noted, on the % scale 0 is the no-effect control and ±100 the full control effect.
SMILES,TDP1 cell CPT,IL1B secr inh,HT1080 IDH1KD tx,DT40 TDP1 no CPT,HT1080NT lethal,ALOX12 inh
Cc1cccc(NC(=O)CSc2ccc(C(N)=O)cc2[N+](=O)[O-])c1C,?,13.2,-0.4%,-8.6%,10.2%,-31.3%
COCCn1c(C2CCCCC2)nc2sc3ccccc3c(=O)c2c1=O,?,-12.9,3.0%,23.1µM*,?,-3.5%
CC(=O)Nc1ccc(S(=O)(=O)NNc2ccc([N+](=O)[O-])cc2)cc1,?,-6.8,16.4µM*,?,?,?
COc1ccc(C[C@H]2COC(=O)[C@@H]2Cc2ccc(OC3OC(CO)C(O)C(O)C3O)c(OC)c2)cc1OC (stereo not given in full),?,37.6,-0.4%,20.6µM*,-9.0%,·
COc1cccc(C2c3[nH]c4ccccc4c3CCN2Cc2cnc(C)s2)c1OC (stereo not given),?,-8.2,?,14.6µM*,?,6.7%
COc1ccc2sc(-c3ccc(N(C)C)cc3)c(C#Cc3cncn3C)c2c1,5.8µM*,-5.6,25.9µM*,5.8µM*,25.9µM*,-3.1%
COc1ccc(N2CSC3=C(C#N)C(c4ccc(OC)c(OC)c4)CC(=O)N3C2)c(OC)c1 (stereo not given),?,25.5,4.3%,?,-19.1%,?
COc1ccc(NC(=S)N(Cc2ccc(N(C)C)cc2)Cc2ccco2)cc1,1.9%,-76.2*,-7.2%,?,-14.1%,16.3%
Cc1ccc(C)c(C(=O)CCC(=O)NNC(=O)Cn2nc(C)cc2C)c1,?,21.1,9.6%,2.06µM*,9.9%,1.3%
O=C(C[C@H]1C/C=C\C[C@@H](Cc2ccc(F)cc2)C(=O)OC[C@H]2CCCN2C1=O)N[C@@H](CO)Cc1ccccc1,?,-16.1,-3.0%,?,0.3%,16.7%
CCN(CC)c1ccc(NC(=O)Nc2ccc(C(C)=O)cc2)cc1,-29.8%,-11.9,3.7%,?,4.2%,-24.0%
CC(C)[C@H](NC(=O)OC(C)(C)C)c1cc(C(=O)NCCc2c[nH]c3ccccc23)c(N)s1,16.4µM*,-1.8,-20.5%,20.6µM*,-28.9%,-47.3%
COCCn1ncc(N2CCCC(CC(=O)NCc3ccc(Cl)cc3)C2)cc1=O (stereo not given),·,·,·,·,·,-11.5%
Cc1ccc(S(=O)(=O)N2CCN(c3cc4c(cc3[N+](=O)[O-])n(C)c(=O)n4C)CC2)cc1,?,-27.3,0.0%,16.4µM*,-5.8%,3.8%
O=S1(=O)CC(N2CCCC2)CN1Cc1ccc(F)cc1 (stereo not given),-1.2%,20.5,20.3%,-24.5%,10.9%,?
COc1ccc(OC)c(/C=C/c2ccc3ccccc3[n+]2C)c1,2µM*,·,·,2µM*,·,·
C=CCC[C@H](Cc1ccc(F)cc1)C(=O)OC[C@@H](Cc1c[nH]c2ccccc12)NC(=O)[C@@H](CC=C)CC(=O)N[C@@H](CO)Cc1ccccc1,?,-29.9,?,23.1µM*,?,?
O=C(NC1CCCC1)c1ccc(N2CC3CC(C2)[C@H]2CCCC(=O)N2C3)nc1 (stereo not given in full),·,·,·,·,·,26.1%
CCNC(=S)Nc1ccc2cn[nH]c2c1,20.0%,-8.0,21.4%,-6.5%,23.9%,0.6%
CN(C)/C=C/C1=CC(=O)CC(C)(C)C1,-2.3%,?,20.6µM*,-23.8%,-29.4%,4.4%
COc1ccc(CN2CC3(CCN(S(=O)(=O)c4cn(C)cn4)CC3)C2=O)cc1,·,·,·,·,·,17.6%
O=C(NCC1CCCN1S(=O)(=O)c1cccs1)c1cccc(F)c1 (stereo not given),16.4µM*,2.5,-3.0%,18.4µM*,-0.9%,-17.6%
COc1cccc(COC(=O)CSCC(=O)Nc2ccc(C)cc2)c1OC,?,-21.5,2.0%,?,-7.8%,19.1%
Clc1ccc(OCCOCCN2CCCCC2)c(Br)c1,-3.5%,0.1,4.5%,3.2%,9.6%,?

# Screens from PubChem.
